Laboratory results: PubChem BioAssay (Tox21)
“And” between values parts separate entries of the source, which are not always exact repeats. Equal values may be shown once. Results filed as inconclusive are left out. A structure can be active in one record and inactive in another. The source made the active and inactive calls. Unless noted, the call rests on the fitted dose curve; in most records, active means well fitted curve in the direction sought with a large enough effect in the repeat runs; inconclusive means weak or mixed curves; inactive means no such curve, though single readings can be large; an effect the other way counts as inactive or inconclusive.

What was measured:
[1] = qHTS assay to identify small molecule agonists of H2AX - cell viability counter screen (AID 1224847; calls by dose curve;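 further: wild-type CHO-K1 cells; top concentration of the series differs between compounds; nearly all actives have a fitted effect of over 30% in size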)
Outline: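 CHO-K1 wt, 1000 cells/well, o/n 37C; cpds 15 conc, 3 h 37C, 0.76% DMSO; CellTiter-Glo, 30 min RT, luminescence.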

[2] = qHTS RealTime-Glo MT Cell Viability Assay in HepG2 cells - 24 hour (AID 1224867); further: nearly all actives have a fitted effect of over 50% in size
Outline: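 HepG2 cells were seeded at 600 cells/well together with NanoLuc luciferase and a cell-permeant prosubstrate, preincubated 5 h at 37 C/5% CO2, then pin-dosed with compounds in DMSO. Nonlytic luminescence from viable cells was read at each time point.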

[3] = qHTS RealTime-Glo MT Cell Viability Assay in HEK293 cells - 32 hour (AID 1224868); further: nearly all actives have a fitted effect of over 50% in size; further: potency means the concentration at half of the fitted maximal effect; on activity change, negative = cytotoxic: top concentration of the series differs between compounds
Outline: (§1)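 HEK293 cells were seeded at 600 cells/well together with NanoLuc luciferase and cell-permeant prosubstrate, preincubated 5 h at 37 C/5% CO2, then given compound in DMSO by pintool. Luminescence from viable-cell prosubstrate reduction was read repeatedly over 40 h.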

[4] = A CellTox Green Cytotoxicity Assay to monitor cytotoxicity in HEK293 cells - 0 hour (AID 1224869); further: nearly all actives have a fitted effect of over 50% in size
Outline: (§2)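 HEK293 cells premixed with CellTox Green dye were seeded at 600 cells/well and left 5 h at 37 C/5% CO2 before pin transfer of 23 nL compound in DMSO. Fluorescence from dye bound to dead-cell DNA was read during 40 h treatment.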

[5] = qHTS RealTime-Glo MT Cell Viability Assay in HepG2 cells - 40 hour (AID 1224870); further: nearly all actives have a fitted effect of over 50% in size
Outline: (§3)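 Real-time viability: cells seeded at 600 per well together with NanoLuc and cell-permeant prosubstrate, compounds added after 5 h incubation. Luminescence tracked at 0, 8, 16, 24, 32 and 40 h of exposure.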

[6] = A CellTox Green Cytotoxicity Assay to monitor cytotoxicity in HEK293 cells - 40 hour (AID 1224871); further: nearly all actives have a fitted effect of over 45% in size; further: potency means the concentration at half of the fitted maximal effect
Outline: as §2

[7] = qHTS RealTime-Glo MT Cell Viability Assay in HEK293 cells - 16 hour (AID 1224872)
Outline: as §1

[8] = qHTS RealTime-Glo MT Cell Viability Assay in HepG2 cells - 8 hour (AID 1224873); further: nearly all actives have a fitted effect of over 55% in size
Outline: as §3

[9] = qHTS assay to identify small molecule antagonists of the estrogen related receptor (ERR) signaling pathway from Tox21 library (AID 1224848); further: nearly all actives have a fitted effect of over 50% in size
Outline: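 Antagonist-mode screen of the Tox21 10K library in an NTP-provided ERR reporter cell line; 18 h compound exposure at 37 C, luminescence measured with ONE-Glo.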

[10] = qHTS assay to identify small molecule agonists of the estrogen related receptor (ERR) signaling pathway from Tox21 library (AID 1224849; calls by dose curve; further: nearly all actives have a fitted effect of over 15% in size); conditions: ERR reporter cell line, ONE-Glo luciferase, 18 h
Outline: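 ERR reporter cell line (NTP) seeded, rested 6 h at 37 C/5% CO2, then pinned with Tox21 compounds in DMSO. After 18 h at 37 C, ONE-Glo luciferase luminescence was read following 30 min at room temperature.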
On the % scale 0 is the no-effect control and ±100 the full control effect.

CC(=O)c1ccccc1
inactive: Potency [1] | outcome [2] | Potency [3] | outcome [4] | outcome [5] | Potency [6] | Potency [7] | outcome [8]

CCC(O)OCCCOC (stereo unspecified)
inactive: Potency [9] | activity change, positive = activation ([10]; at 92.4 µM (top of the series)) 1.37% and 8.84% | outcome [2] | Potency [3] | outcome [4] | outcome [5] | Potency [6] | Potency [7] | outcome [8]

CCCCCOC(C)=O
inactive: outcome [2] | Potency [3] | outcome [4] | outcome [5] | Potency [6] | outcome [8]

C=CCNC(N)=S
inactive: outcome [2] | Potency [3] | outcome [4] | outcome [5] | Potency [6] | Potency [7] | outcome [8]

COc1ccc(Nc2ccccc2)c(C)c1
inactive and 43.6 µM (active): Potency [6]
inactive: Potency [9] | activity change, positive = activation ([10]; at 92.4 µM (top of the series)) -0.657% | outcome [2] | Potency [3] | outcome [4] | outcome [5] | outcome [8]

CCCCCC1=CCCC1=O
inactive: outcome [2] | Potency [3] | outcome [4] | outcome [5] | Potency [6] | outcome [8]

C=C(C)C(=O)OCCOCCOCCOC(=O)C(=C)C
inactive: outcome [2] | Potency [3] | outcome [4] | outcome [5] | Potency [6] | Potency [7] | outcome [8]

COc1ccc(Cl)cc1C(=O)NCCc1ccc(S(=O)(=O)NC(=O)NC2CCCCC2)cc1
inactive: outcome [2] | Potency [3] | outcome [4] | outcome [5] | Potency [6] | Potency [7] | outcome [8]

O=C(O)CCCC[C@@H]1SC[C@@H]2NC(=O)N[C@@H]21
inactive: Potency [9] | activity change, positive = activation ([10]; at 42.5 µM (top of the series)) 7.51% | activity change, positive = activation ([10]; at 92.4 µM (top of the series)) 9.85% | outcome [2] | Potency [3] | outcome [4] | outcome [5] | Potency [6] | Potency [7] | outcome [8]

CCCCC(CC)COC(=O)CS (stereo unspecified)
inactive and 17.4 µM (active): Potency [3]
inactive: Potency [9] | activity change, positive = activation ([10]; at 92.4 µM (top of the series)) -0.266% and -15.8% | outcome [2] | outcome [4] | outcome [5] | Potency [6] | Potency [7] | outcome [8]

CCCC(C)=O
inactive: outcome [2] | Potency [3] | outcome [4] | outcome [5] | Potency [6] | Potency [7] | outcome [8]

CCCCCC(N)=O
inactive: outcome [2] | Potency [3] | outcome [4] | outcome [5] | Potency [6] | outcome [8]

CCCCCCCCCCCCOCCO
inactive: outcome [2] | Potency [3] | outcome [4] | outcome [5] | Potency [6] | outcome [8]

COS(C)(=O)=O
inactive: Potency [9] | activity change, positive = activation ([10]; at 92.4 µM (top of the series)) 1.76% and -2.76% | outcome [2] | Potency [3] | outcome [4] | outcome [5] | Potency [6] | Potency [7] | outcome [8]

Cc1cccc(O)c1
inactive: Potency [9] | activity change, positive = activation ([10]; at 92.4 µM (top of the series)) 8.59% and 2.31% | outcome [2] | Potency [3] | outcome [4] | outcome [5] | Potency [6] | outcome [8]

CC(c1cc2ccccc2s1)N(O)C(N)=O (stereo unspecified)
inactive: outcome [2] | Potency [3] | outcome [4] | outcome [5] | Potency [6] | Potency [7] | outcome [8]

CC1=CCC2CC1C2(C)C (stereo unspecified)
inactive: outcome [2] | Potency [3] | outcome [4] | outcome [5] | Potency [6] | Potency [7] | outcome [8]

Cc1cnc(C(=O)NCCc2ccc(S(=O)(=O)NC(=O)NC3CCCCC3)cc2)cn1
inactive: outcome [2] | Potency [3] | outcome [4] | outcome [5] | Potency [6] | Potency [7] | outcome [8]

CCCCCCCCCCCCS
inactive: outcome [2] | Potency [3] | outcome [4] | outcome [5] | Potency [6] | Potency [7] | outcome [8]

C#C[C@]1(O)CC[C@H]2[C@@H]3CCC4=CC(=O)CC[C@@H]4[C@H]3CC[C@@]21C
inactive: outcome [2] | Potency [3] | outcome [4] | outcome [5] | Potency [6] | Potency [7] | outcome [8]

Cc1occc(=O)c1O
inactive: outcome [2] | Potency [3] | outcome [4] | outcome [5] | Potency [6] | Potency [7] | outcome [8]

CCCCCCOCCO
inactive: outcome [2] | Potency [3] | outcome [4] | outcome [5] | Potency [6] | Potency [7] | outcome [8]

CC(=O)OCC(=O)[C@@]12N=C(C)O[C@@H]1C[C@H]1[C@@H]3CCC4=CC(=O)C=C[C@]4(C)[C@H]3[C@@H](O)C[C@@]12C
inactive: outcome [2] | Potency [3] | outcome [4] | outcome [5] | Potency [6] | Potency [7] | outcome [8]

CC1CCC(C(C)C)C(O)C1 (stereo unspecified)
inactive: outcome [2] | Potency [3] | outcome [4] | outcome [5] | Potency [6] | Potency [7] | outcome [8]

CCN(CC)CCCC(C)Nc1ccnc2cc(Cl)ccc12 (stereo unspecified)
inactive: activity change, negative = cytotoxicity [2] 1.52% [at 6.97 µM] and -6.42% [at 15.8 µM] | activity change, negative = cytotoxic [3] -16.4% [at 6.97 µM] | cytotoxicity [4] 0.802% [at 6.97 µM] and -1.16% [at 15.8 µM] | activity change, negative = cytotoxic [5] -2.02% [at 6.97 µM] and -2.98% [at 15.8 µM] | cytotoxicity increase [6] -14.6% [at 6.97 µM] and 9.06% [at 15.8 µM] | activity change, negative = cytotoxicity [7] -11.3% [at 6.97 µM] | viability change, negative = cytotoxic [8] -1.01% [at 6.97 µM] and -3.34% [at 15.8 µM]

O=c1[nH]nnc2ccccc12
inactive: Potency [9] | activity change, positive = activation ([10]; at 92.4 µM (top of the series)) 5.04% and -0.708% | outcome [2] | Potency [3] | outcome [4] | outcome [5] | Potency [6] | outcome [8]

O=C(O)[C@H](O)[C@@H](O)[C@H](O)[C@H](O)CO
inactive: outcome [2] | Potency [3] | outcome [5] | Potency [7] | outcome [8]

CC[C@H](C)C(=O)O[C@H]1C[C@@H](C)C=C2C=C[C@H](C)[C@H](CC[C@@H]3C[C@@H](O)CC(=O)O3)[C@H]21
inactive: Potency [9] | outcome [2] | Potency [3] | outcome [4] | outcome [5] | Potency [6] | Potency [7] | outcome [8]
active: activity change, positive = activation ([10]; at 42.5 µM (top of the series)) 14.3% | activity change, positive = activation ([10]; at 92.4 µM (top of the series)) -46.9% and 27.5%
